# From ChEMBL document CHEMBL2218924, “A broad activity screen in support of a chemogenomic map for kinase signalling research and drug discovery” (Biochem J, 2013)
# Legend:
# [1] = target: Serine/threonine-protein kinase PAK 5 (Homo sapiens) (UniProt Q9P286); conditions: at 1 µM
# [2] = target: Serine/threonine-protein kinase PAK 5 (Homo sapiens) (UniProt Q9P286); conditions: at 10 µM
# [3] = target: Serine/threonine-protein kinase PAK 6 (Homo sapiens) (UniProt Q9NQU5); conditions: at 1 µM
# [4] = target: Serine/threonine-protein kinase PAK 6 (Homo sapiens) (UniProt Q9NQU5); conditions: at 10 µM
# [5] = target: Activated CDC42 kinase 1 (Homo sapiens) (UniProt Q07912); conditions: at 1 µM
# [6] = target: Activated CDC42 kinase 1 (Homo sapiens) (UniProt Q07912); conditions: at 10 µM
# [7] = target: ALK tyrosine kinase receptor (Homo sapiens) (UniProt Q9UM73); conditions: at 1 µM
# ALK tyrosine kinase receptor (Homo sapiens), sequence (Q9UM73 19-1620 limits assumed): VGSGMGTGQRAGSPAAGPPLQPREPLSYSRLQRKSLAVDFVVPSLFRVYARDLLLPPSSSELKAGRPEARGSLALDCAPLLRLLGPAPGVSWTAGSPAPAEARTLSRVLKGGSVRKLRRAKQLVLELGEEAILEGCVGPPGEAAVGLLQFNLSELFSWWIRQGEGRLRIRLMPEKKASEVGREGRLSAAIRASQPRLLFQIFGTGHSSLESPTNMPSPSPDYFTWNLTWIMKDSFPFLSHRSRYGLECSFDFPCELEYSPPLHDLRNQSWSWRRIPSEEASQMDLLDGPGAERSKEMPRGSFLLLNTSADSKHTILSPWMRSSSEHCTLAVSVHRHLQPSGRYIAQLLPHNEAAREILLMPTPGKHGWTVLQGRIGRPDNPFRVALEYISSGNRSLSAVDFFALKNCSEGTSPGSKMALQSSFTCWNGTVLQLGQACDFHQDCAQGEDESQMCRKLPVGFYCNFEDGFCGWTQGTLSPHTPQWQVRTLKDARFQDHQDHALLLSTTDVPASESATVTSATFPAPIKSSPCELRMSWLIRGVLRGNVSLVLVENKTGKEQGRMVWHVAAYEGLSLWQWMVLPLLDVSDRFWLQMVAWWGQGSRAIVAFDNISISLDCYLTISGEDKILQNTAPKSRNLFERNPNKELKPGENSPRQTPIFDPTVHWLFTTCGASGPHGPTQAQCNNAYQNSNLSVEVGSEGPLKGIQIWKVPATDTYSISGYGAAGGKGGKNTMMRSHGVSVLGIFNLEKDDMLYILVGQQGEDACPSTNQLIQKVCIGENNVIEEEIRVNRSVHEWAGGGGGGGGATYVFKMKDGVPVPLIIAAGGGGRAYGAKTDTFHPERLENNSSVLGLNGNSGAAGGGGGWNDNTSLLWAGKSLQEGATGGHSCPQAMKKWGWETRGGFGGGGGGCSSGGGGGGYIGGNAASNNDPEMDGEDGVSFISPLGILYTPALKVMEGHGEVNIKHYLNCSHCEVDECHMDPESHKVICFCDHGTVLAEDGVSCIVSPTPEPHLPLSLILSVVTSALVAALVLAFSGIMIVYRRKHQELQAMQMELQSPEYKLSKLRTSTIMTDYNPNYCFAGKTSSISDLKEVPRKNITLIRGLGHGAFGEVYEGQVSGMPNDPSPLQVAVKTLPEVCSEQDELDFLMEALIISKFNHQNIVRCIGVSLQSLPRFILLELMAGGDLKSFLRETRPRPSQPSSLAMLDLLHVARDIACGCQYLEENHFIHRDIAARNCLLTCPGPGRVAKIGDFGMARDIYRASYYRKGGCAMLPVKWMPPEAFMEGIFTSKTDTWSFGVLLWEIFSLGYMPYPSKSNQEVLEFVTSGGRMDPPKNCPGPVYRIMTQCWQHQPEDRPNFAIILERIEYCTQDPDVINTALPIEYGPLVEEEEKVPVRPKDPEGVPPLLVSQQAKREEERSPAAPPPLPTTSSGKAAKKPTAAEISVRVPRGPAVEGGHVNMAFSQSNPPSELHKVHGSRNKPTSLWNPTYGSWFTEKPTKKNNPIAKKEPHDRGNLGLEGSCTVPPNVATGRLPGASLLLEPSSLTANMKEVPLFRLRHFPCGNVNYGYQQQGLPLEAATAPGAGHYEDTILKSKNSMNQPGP
# [8] = target: ALK tyrosine kinase receptor (Homo sapiens) (UniProt Q9UM73); conditions: at 10 µM
# [9] = target: T1, Activin receptor type-1B (Homo sapiens) (UniProt P36896); conditions: at 1 µM
# T1 sequence (whole entry): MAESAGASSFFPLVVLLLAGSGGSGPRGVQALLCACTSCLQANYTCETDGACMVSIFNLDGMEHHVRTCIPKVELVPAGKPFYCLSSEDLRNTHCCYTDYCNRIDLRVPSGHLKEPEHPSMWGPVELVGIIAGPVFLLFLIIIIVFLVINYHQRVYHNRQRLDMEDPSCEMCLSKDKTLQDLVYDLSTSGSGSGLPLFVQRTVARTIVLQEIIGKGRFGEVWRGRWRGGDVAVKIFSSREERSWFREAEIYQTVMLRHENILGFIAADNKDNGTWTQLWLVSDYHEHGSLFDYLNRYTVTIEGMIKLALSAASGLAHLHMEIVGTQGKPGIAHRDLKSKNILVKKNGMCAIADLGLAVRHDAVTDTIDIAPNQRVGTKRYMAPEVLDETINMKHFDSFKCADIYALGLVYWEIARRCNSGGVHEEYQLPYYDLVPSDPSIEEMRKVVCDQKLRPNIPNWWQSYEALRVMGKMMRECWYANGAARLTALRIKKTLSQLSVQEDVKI
# [10] = target: T1, Activin receptor type-1B (Homo sapiens); conditions: at 10 µM
# [11] = target: T2, AMP-activated protein kinase (AMPK) alpha-1/beta-1/gamma-1 (Homo sapiens) (UniProt P54619+Q9Y478+Q13131); conditions: at 10 µM
# [12] = target: T3, AMP-activated protein kinase, AMPK (Homo sapiens) (UniProt P54646+O43741+P54619+Q9UGJ0+Q9Y478+Q13131+Q9UGI9); conditions: at 10 µM
# [13] = target: T4, NUAK family SNF1-like kinase 1 (Homo sapiens) (UniProt O60285); conditions: at 10 µM
# T4 sequence (whole entry): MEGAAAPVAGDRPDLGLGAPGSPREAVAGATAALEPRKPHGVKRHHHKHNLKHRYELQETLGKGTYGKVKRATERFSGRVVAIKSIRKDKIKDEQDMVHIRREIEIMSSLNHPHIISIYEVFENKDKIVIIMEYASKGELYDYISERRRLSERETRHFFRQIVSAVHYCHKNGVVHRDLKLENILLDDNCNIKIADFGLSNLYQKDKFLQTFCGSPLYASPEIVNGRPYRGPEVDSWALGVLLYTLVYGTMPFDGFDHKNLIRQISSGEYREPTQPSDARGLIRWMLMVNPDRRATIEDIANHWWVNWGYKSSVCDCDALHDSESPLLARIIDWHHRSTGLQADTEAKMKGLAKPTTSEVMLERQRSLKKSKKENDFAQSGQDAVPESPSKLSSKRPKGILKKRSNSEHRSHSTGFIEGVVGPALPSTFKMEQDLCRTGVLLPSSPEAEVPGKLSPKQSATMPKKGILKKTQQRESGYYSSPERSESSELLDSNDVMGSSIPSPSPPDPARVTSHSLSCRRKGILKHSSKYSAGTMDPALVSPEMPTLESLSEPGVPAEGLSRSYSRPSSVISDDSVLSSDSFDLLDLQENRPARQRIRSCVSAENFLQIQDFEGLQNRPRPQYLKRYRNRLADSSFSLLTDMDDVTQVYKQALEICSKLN
# [14] = target: T5, Mitogen-activated protein kinase kinase kinase 5 (Homo sapiens) (UniProt Q99683); conditions: at 1 µM
# T5 sequence (whole entry): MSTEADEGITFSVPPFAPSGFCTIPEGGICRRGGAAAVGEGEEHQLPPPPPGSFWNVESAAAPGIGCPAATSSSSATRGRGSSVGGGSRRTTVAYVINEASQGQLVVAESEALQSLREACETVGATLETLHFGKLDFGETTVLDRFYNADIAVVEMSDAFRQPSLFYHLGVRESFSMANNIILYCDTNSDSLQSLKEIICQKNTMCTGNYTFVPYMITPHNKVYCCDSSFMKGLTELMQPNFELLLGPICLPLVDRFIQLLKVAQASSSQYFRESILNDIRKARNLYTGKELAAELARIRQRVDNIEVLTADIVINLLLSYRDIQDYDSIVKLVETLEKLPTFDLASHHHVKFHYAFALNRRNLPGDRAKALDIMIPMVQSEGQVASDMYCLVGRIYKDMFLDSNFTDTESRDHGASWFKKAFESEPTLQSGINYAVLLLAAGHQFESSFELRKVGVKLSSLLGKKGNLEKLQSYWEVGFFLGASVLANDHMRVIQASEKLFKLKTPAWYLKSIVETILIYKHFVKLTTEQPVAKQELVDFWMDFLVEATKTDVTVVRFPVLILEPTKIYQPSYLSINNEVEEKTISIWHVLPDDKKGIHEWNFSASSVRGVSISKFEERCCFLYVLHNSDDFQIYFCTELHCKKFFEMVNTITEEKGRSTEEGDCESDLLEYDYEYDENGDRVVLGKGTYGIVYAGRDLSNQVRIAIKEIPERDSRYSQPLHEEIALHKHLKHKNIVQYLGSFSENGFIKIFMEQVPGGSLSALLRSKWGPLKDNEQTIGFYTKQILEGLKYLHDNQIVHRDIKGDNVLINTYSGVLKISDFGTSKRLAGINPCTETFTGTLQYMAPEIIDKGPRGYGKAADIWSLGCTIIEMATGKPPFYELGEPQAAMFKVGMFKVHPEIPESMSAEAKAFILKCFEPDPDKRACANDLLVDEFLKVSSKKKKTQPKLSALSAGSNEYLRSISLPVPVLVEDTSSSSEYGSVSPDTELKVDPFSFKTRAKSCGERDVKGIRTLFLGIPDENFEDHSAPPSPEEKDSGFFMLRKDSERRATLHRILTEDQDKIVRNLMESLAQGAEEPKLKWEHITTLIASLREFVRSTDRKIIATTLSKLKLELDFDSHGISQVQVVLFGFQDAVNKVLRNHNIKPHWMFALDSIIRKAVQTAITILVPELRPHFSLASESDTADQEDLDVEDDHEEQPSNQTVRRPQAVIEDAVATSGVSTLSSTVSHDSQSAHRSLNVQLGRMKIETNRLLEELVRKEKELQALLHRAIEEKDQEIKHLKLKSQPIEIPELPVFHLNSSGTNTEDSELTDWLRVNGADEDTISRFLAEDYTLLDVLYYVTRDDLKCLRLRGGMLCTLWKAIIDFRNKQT
# [15] = target: PAS domain-containing serine/threonine-protein kinase (Homo sapiens) (UniProt Q96RG2); conditions: at 10 µM
# PAS domain-containing serine/threonine-protein kinase (Homo sapiens), sequence (Q96RG2 whole entry, the tested form may be a part): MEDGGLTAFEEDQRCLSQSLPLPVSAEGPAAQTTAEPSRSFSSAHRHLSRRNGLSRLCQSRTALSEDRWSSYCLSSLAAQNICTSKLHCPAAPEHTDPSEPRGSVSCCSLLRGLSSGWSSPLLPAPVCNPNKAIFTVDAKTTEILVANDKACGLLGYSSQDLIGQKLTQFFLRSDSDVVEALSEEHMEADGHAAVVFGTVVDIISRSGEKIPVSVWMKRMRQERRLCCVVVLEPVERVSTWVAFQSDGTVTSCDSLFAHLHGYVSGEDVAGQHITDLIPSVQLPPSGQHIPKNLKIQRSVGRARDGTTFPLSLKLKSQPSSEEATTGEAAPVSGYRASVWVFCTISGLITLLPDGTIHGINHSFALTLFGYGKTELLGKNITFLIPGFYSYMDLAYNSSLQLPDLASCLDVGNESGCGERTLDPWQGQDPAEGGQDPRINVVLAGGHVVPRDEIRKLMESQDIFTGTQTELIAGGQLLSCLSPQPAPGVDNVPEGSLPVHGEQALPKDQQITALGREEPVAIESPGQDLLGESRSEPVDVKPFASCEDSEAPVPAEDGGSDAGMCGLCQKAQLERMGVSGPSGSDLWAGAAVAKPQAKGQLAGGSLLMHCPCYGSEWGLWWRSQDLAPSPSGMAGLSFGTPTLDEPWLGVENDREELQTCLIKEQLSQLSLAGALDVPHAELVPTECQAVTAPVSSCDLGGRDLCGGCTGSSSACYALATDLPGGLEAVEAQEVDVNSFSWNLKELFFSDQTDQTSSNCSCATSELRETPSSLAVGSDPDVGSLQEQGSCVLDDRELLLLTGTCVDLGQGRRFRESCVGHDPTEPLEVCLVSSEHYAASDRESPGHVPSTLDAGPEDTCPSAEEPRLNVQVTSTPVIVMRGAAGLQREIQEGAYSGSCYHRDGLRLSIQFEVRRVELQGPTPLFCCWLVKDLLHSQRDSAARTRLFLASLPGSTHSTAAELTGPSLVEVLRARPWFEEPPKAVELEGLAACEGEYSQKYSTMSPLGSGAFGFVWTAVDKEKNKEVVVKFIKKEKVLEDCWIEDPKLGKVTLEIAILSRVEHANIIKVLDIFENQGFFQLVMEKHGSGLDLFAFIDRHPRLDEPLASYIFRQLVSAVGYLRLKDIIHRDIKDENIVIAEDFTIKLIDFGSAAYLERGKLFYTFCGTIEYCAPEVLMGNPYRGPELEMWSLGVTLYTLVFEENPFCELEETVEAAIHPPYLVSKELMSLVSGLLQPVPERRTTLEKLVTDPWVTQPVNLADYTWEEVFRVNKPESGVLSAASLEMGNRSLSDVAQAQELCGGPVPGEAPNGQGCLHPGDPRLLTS
# [16] = target: Serine/threonine-protein kinase PAK 4 (Homo sapiens) (UniProt O96013); conditions: at 1 µM
# Serine/threonine-protein kinase PAK 4 (Homo sapiens), sequence (O96013 whole entry, looked up): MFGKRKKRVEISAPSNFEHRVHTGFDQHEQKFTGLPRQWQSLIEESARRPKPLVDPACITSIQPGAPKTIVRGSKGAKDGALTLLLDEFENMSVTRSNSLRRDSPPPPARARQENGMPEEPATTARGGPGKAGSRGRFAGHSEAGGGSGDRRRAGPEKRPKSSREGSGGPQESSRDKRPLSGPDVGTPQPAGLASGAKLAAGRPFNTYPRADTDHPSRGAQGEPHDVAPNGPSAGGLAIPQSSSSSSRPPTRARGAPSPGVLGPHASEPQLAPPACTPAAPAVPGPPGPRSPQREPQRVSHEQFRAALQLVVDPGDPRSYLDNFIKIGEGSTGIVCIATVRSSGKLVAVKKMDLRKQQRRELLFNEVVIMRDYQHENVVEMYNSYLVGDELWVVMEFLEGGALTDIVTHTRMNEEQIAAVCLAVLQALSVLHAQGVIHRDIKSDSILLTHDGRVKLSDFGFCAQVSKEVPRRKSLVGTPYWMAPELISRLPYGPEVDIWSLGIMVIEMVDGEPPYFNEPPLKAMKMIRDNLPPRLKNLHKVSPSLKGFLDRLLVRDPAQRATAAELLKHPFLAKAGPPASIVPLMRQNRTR
# [17] = target: Serine/threonine-protein kinase PAK 4 (Homo sapiens) (UniProt O96013); conditions: at 10 µM
# [18] = target: T2, AMP-activated protein kinase (AMPK) alpha-1/beta-1/gamma-1 (Homo sapiens); conditions: at 1 µM
# [19] = target: T4, NUAK family SNF1-like kinase 1 (Homo sapiens); conditions: at 1 µM
# [20] = target: T3, AMP-activated protein kinase, AMPK (Homo sapiens); conditions: at 1 µM
# Serine/threonine-protein kinase PAK 5 (Homo sapiens), sequence (Q9P286 whole entry, looked up): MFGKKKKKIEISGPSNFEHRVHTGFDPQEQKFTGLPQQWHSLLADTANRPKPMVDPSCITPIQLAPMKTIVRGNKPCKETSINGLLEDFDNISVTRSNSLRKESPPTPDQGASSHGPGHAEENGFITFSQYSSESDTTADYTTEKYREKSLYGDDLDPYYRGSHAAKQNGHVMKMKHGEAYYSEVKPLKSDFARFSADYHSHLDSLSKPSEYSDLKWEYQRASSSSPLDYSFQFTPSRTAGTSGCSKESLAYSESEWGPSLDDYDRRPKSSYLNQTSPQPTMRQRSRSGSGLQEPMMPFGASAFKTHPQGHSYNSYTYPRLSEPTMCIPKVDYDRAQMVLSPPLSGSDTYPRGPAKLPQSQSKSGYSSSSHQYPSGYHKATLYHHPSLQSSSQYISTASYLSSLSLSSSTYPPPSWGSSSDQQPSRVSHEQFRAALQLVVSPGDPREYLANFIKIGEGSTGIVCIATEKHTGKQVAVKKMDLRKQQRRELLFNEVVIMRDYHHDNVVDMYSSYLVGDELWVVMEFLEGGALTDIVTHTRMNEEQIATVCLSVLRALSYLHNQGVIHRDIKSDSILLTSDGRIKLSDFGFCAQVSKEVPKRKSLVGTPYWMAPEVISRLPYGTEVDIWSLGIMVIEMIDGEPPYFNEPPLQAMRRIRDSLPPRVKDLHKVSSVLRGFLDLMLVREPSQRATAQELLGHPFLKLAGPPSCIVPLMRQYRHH
# Serine/threonine-protein kinase PAK 6 (Homo sapiens), sequence (Q9NQU5 whole entry, looked up): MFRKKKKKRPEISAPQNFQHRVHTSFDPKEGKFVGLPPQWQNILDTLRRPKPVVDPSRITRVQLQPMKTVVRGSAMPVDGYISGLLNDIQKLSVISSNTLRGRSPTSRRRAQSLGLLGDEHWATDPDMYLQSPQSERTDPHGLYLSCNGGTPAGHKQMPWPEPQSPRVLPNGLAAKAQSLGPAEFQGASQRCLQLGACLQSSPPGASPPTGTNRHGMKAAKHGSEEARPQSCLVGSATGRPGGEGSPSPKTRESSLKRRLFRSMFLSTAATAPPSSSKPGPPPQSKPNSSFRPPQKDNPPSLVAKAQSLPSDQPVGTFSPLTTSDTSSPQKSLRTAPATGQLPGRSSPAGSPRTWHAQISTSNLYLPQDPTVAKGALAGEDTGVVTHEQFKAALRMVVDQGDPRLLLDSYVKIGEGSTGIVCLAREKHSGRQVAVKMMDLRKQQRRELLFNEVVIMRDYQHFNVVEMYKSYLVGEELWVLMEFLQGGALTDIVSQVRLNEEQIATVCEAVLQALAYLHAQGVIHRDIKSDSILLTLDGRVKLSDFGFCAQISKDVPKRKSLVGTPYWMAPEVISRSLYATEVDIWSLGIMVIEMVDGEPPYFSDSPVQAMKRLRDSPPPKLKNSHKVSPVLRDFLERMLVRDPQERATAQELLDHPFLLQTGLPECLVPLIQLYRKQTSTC
smiles,measurement,setting,value
COc1cc2ncnc(Nc3cccc(Cl)c3)c2cc1OC,residual activity,[1],109%
same,residual activity,[2],84%
same,residual activity,[3],102%
same,residual activity,[4],87%
same,residual activity,[5],34%
same,residual activity,[6],6%
same,residual activity,[7],100%
same,residual activity,[8],107%
same,residual activity,[9],105%
same,residual activity,[10],101%
same,residual activity,[11],67%
same,residual activity,[12],74%
same,residual activity,[13],52%
same,residual activity,[14],103%
O=c1cc(N2CCOCC2)oc2c(-c3ccccc3)cccc12,residual activity,[4],77%
same,residual activity,[15],59%
same,residual activity,[5],76%
same,residual activity,[6],58%
same,residual activity,[7],73%
same,residual activity,[8],53%
NC(=O)c1ccc(-c2nc(-c3ccc4c(c3)OCCO4)c(-c3ccccn3)[nH]2)cc1,residual activity,[16],99%
same,residual activity,[17],98%
same,residual activity,[5],79%
same,residual activity,[6],68%
same,residual activity,[7],74%
same,residual activity,[8],52%
same,residual activity,[9],31%
same,residual activity,[10],0%
same,residual activity,[18],90%
same,residual activity,[11],92%
same,residual activity,[13],91%
same,residual activity,[14],98%
Nc1ncnc2c1cnn2-c1ccccc1,residual activity,[1],92%
same,residual activity,[3],92%
same,residual activity,[4],86%
same,residual activity,[15],92%
same,residual activity,[5],91%
same,residual activity,[6],61%
same,residual activity,[7],79%
same,residual activity,[18],96%
same,residual activity,[11],90%
same,residual activity,[12],83%
same,residual activity,[19],99%
same,residual activity,[13],87%
same,residual activity,[14],100%
CCOc1nc(NC(=O)Cc2cc(OC)ccc2OC)cc(N)c1C#N,residual activity,[3],100%
same,residual activity,[4],77%
same,residual activity,[5],73%
same,residual activity,[6],58%
same,residual activity,[7],81%
same,residual activity,[8],69%
Nc1nc(Nc2ccc(S(N)(=O)=O)cc2)nn1C(=O)c1c(F)cccc1F,residual activity,[17],17%
same,residual activity,[1],71%
same,residual activity,[2],24%
same,residual activity,[3],79%
same,residual activity,[4],34%
same,residual activity,[5],50%
same,residual activity,[6],9%
same,residual activity,[7],77%
same,residual activity,[8],38%
same,residual activity,[9],100%
same,residual activity,[10],47%
same,residual activity,[18],58%
same,residual activity,[11],11%
same,residual activity,[20],47%
same,residual activity,[12],15%
same,residual activity,[19],4%
same,residual activity,[13],7%
same,residual activity,[14],102%
N#Cc1c(NC(=O)c2cccc3ccccc23)sc2c1CCCC2,residual activity,[3],100%
same,residual activity,[4],66%
same,residual activity,[15],96%
same,residual activity,[5],85%
same,residual activity,[6],61%
same,residual activity,[7],80%
same,residual activity,[8],91%
same,residual activity,[9],87%
same,residual activity,[10],93%
same,residual activity,[18],86%
same,residual activity,[11],97%
same,residual activity,[20],98%
same,residual activity,[13],92%
same,residual activity,[14],88%
CC(C)(C)c1nc2c3ccc(F)cc3c3c(=O)[nH]ccc3c2[nH]1,residual activity,[4],68%
same,residual activity,[5],10%
same,residual activity,[6],0%
same,residual activity,[7],30%
same,residual activity,[8],11%
same,residual activity,[18],33%
same,residual activity,[11],31%
same,residual activity,[20],20%
same,residual activity,[12],23%
same,residual activity,[19],8%
same,residual activity,[13],9%
same,residual activity,[14],81%
